Reference: PubChem BioAssay (Tox21)
A number with no mark means an inactive call. Results filed as inconclusive are left out. Entries that show only a call come without a potency. Calls of active or inactive are those of the source. Unless noted, calls follow the shape of the full dose curve.

Experiments:
[1] = Nuclear factor erythroid 2-related factor 2/antioxidant responsive element (Nrf2/ARE) small molecule agonists: qHTS cell viability counter screen in human keratinocytes (AID 1919968; active = well fitted curve in the direction sought with a large enough effect in the repeat runs; an effect the other way counts as inactive or inconclusive; also: nearly all actives have a fitted effect of over 55% in size)
Outline: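 In human HaCaT keratinocytes stably expressing an ARE-driven luciferase, compound exposure lasted 23 h at 37 C under 5% CO2. Viable cells are quantified with a protease-based fluorogenic reagent (CellTiter-Fluor) read 1 h after addition.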

[2] = Nuclear factor erythroid 2-related factor 2/antioxidant responsive element (Nrf2/ARE) small molecule agonists: luciferase reporter gene qHTS assay in human keratinocytes (AID 1919969); also: nearly all actives have a fitted effect of over 35% in size; also: potency is read from the fitted curve at half-maximal effect
[3] = target: Gonadotropin-releasing hormone receptor (Homo sapiens) (UniProt P30968); test: Human gonadotropin-releasing hormone receptor (GnRHR) small molecule agonists, calcium flux assay in GnRHR-HEK293 cells (AID 1920063); also: nearly all actives have a fitted effect of over 35% in size
Sequence of Gonadotropin-releasing hormone receptor (Homo sapiens) (P30968 whole entry, looked up): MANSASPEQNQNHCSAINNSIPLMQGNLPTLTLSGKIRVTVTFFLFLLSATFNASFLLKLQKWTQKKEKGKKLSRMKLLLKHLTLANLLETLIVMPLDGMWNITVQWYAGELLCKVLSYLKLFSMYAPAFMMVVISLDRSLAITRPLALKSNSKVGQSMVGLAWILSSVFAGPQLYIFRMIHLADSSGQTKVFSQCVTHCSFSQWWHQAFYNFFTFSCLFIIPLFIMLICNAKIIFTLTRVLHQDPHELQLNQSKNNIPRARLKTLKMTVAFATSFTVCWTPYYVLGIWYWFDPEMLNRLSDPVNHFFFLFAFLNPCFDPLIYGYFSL
Outline: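 Intracellular calcium rise is the read-out: engineered human GnRHR HEK293 cells, dye-loaded, are exposed to DMSO-dissolved compounds and fluorescence at Ex/Em 480/540 is tracked for 3 min.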

[4] = target: KiSS-1 receptor (Homo sapiens) (UniProt Q969F8); test: Human kisspeptin (KISS1R) small molecule agonists, calcium flux assay in KISS1R-HEK293 cells (AID 1920064; active = well fitted curve in the direction sought with a large enough effect in the repeat runs; an effect the other way counts as inactive or inconclusive)
Sequence of KiSS-1 receptor (Homo sapiens) (Q969F8 whole entry, looked up): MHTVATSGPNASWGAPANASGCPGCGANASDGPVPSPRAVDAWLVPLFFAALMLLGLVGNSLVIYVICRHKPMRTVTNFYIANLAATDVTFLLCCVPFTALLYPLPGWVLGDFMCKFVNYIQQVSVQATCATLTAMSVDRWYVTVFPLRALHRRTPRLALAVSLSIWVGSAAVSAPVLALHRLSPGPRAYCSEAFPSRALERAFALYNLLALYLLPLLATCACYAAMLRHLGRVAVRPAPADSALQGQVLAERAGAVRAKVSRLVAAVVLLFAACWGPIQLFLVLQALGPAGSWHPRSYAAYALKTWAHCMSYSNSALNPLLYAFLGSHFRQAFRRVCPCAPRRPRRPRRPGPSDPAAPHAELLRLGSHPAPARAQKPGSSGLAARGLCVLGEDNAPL
Outline: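 Concentration-response testing used 15 concentrations in triplicate on human KISS1R-expressing HEK293 cells. Calcium-dependent fluorescence (Ex/Em 480/540) was followed kinetically for 3 min after compound transfer.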

[5] = G protein-coupled receptor (GPCR) small molecule agonists, calcium flux assay: HEK293 wild type cell line counter screen (AID 1920065)
Outline: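 Fluorescence intensity signals activation. After overnight (18 h) culture and a 1 h calcium dye load at 37 C, compounds are added by pin tool and the plate read at 480/540 nm for 3 min in 1 s steps.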

[6] = p53 small molecule agonists, cell-based qHTS assay with human liver microsomes (AID 1963577);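 also: p53 response element beta-lactamase reporter cells with liver microsomes plus NADPH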
Outline: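 p53RE-bla cells; 5 h settle, 37 C/5% CO2; cpd + HLM 0.5 mg/mL + NADPH 0.5 mg/mL (final); 16 h 37 C; LiveBLAzer 2 h RT dark; fluorescence readout.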

[7] = p53 small molecule agonists, cell-based qHTS assay with rat liver microsomes (AID 1963578)
Outline: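 Rat liver microsome activation: microsomes 0.5 mg/mL, NADPH 0.5 mg/mL final; p53RE-bla cells, 16 h 37 C; LiveBLAzer readout, 2 h RT dark.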

[8] = p53 small molecule agonists, cell-based qHTS assay with human liver microsomes: qHTS cell viability counter screen (AID 1963579); also: nearly all actives have a fitted effect of over 45% in size
Outline: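 Luminescent CellTiter-Glo read-out, 30 min at room temperature, gauged cytotoxicity in p53RE-bla cells exposed 16 h at 37 C to DMSO-dissolved compounds with metabolic activation by human liver microsomes and NADPH, each 0.5 mg/mL final.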

[9] = p53 small molecule agonists, cell-based qHTS assay with rat liver microsomes: qHTS cell viability counter screen (AID 1963580); also: nearly all actives have a fitted effect of over 45% in size
Outline: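 Counter screen for cytotoxicity under metabolic activation: rat liver microsomes and NADPH, 0.5 mg/mL final each, added with compounds to p53RE-bla HCT-116 cells; 16 h at 37 C, then ATP luminescence read.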

[10] = p53 small molecule agonists, cell-based qHTS assay: qHTS cell viability counter screen (AID 1963581); also: nearly all actives have a fitted effect of over 45% in size
Outline: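 Luminescence from CellTiter-Glo, reflecting ATP content, serves as the cytotoxicity measure; it is taken after the 2 h reporter substrate step in HCT-116 p53RE-bla cells dosed for 16 h at 37 C.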

[11] = target: 5-hydroxytryptamine receptor 2A (Homo sapiens) (UniProt P28223); test: 5-hydroxytryptamine receptor 2A (HTR2A) small molecule agonists, cell-based qHTS assay (AID 1963587); also: nearly all actives have a fitted effect of over 30% in size
Sequence of 5-hydroxytryptamine receptor 2A (Homo sapiens) (P28223 whole entry, looked up): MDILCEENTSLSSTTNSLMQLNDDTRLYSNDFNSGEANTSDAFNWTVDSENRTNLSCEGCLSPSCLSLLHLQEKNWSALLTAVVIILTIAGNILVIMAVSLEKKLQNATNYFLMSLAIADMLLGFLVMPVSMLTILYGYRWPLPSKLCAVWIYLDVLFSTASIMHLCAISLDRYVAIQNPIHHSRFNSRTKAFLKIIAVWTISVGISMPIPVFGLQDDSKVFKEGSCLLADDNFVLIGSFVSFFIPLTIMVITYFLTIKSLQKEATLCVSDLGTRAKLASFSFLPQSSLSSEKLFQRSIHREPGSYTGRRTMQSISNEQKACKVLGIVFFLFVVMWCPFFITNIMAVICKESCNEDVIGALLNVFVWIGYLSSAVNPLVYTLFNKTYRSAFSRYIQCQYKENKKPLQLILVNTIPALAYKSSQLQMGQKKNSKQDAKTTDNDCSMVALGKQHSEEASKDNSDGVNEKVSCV
Outline: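 HTR2A-CHO cells, plated 18 h at 37 C/5% CO2, dye-loaded 1 h at 37 C; compounds in DMSO added by pin tool (agonist mode). Intracellular calcium flux read as kinetic fluorescence on FDSS over 2 min at 1 s intervals.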

[12] = target: Muscarinic acetylcholine receptor M1 (Homo sapiens) (UniProt P11229); test: Cholinergic receptor muscarinic 1 (CHRM1) small molecule antagonists, cell-based qHTS assay (AID 1963588); also: nearly all actives have a fitted effect of over 40% in size
Sequence of Muscarinic acetylcholine receptor M1 (Homo sapiens) (P11229 whole entry, looked up): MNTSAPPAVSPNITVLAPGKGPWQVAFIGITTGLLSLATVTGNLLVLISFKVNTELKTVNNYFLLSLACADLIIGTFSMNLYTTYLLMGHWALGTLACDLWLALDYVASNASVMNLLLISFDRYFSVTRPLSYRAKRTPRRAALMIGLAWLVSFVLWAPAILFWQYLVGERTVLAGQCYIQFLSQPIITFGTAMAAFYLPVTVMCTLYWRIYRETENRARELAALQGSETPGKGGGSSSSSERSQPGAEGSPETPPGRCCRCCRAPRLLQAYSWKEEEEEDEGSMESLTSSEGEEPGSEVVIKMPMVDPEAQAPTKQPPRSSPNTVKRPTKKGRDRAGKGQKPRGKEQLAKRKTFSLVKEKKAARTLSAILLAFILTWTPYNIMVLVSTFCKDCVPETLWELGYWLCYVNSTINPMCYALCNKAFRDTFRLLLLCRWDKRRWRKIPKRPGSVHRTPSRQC
Outline: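 Compounds were tested at 15 concentrations in three independent runs. Dye-loaded CHRM1-CHO cells were exposed 5 min at room temperature before stimulation by acetylcholine added at 50nM. Intracellular calcium was read kinetically on FDSS for 3 min.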

[13] = target: Muscarinic acetylcholine receptor M1 (Homo sapiens) (UniProt P11229); test: Cholinergic receptor muscarinic 1 (CHRM1) small molecule agonists, cell-based qHTS assay (AID 1963589); also: nearly all actives have a fitted effect of over 35% in size
Outline: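 Fluorescent calcium dye reports M1 activation in stably transfected CHO cells. Compounds, 15 concentrations, added after 1 h dye loading at 37 C; kinetic reading at 1 sec intervals.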

[14] = cAMP Responsive Elements (CRE) small molecule agonists, cell-based qHTS assay (AID 1963590)
Outline: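 Compound exposure lasted 3 h at 37 C/5% CO2 in CRE-bla HEK 293T cells grown in assay medium with 10% dialyzed FBS and 25 mM HEPES. Reporter signal came from LiveBLAzer B/G FRET substrate, 2 h, room temperature.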

[15] = cAMP Responsive Elements (CRE) small molecule antagonists, cell-based qHTS assay (AID 1963591; active = well fitted inhibition curve with a large enough effect in the signal ratio in the repeat runs, not every such curve was filed as active; the % refers to the signal ratio)
Outline: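 Stimulation used NKH477 at a final 0.25 uM for 3 h in compound-treated CRE-bla HEK293T cells, seeded 18 h beforehand. Reporter activity was measured with LiveBLAzer B/G FRET substrate after 2 h at room temperature.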

[16] = target: Beta-2 adrenergic receptor (Homo sapiens) (UniProt P07550); test: Adrenergic beta2 receptor (ADRB2) small molecule antagonists, cell-based qHTS assay (AID 1963592); also: series mostly up to about 92 µM; nearly all actives have a fitted effect of over 50% in size
Sequence of Beta-2 adrenergic receptor (Homo sapiens) (P07550 whole entry, looked up): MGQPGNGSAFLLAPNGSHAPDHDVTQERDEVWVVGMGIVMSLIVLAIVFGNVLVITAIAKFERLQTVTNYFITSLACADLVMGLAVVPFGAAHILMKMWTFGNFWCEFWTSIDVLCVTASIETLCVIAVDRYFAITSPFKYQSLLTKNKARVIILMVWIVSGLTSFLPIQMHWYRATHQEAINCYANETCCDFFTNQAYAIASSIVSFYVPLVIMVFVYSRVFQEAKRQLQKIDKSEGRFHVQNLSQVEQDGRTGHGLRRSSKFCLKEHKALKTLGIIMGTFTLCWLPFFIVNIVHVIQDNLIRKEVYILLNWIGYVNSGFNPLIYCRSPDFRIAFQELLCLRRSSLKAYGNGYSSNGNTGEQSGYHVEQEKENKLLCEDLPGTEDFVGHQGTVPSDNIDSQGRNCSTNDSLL
Outline: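 Assay format: CHO-ADRB2 cells, 18-20hr seeding at 37C/5% CO2, then compound plus 1nM isoproterenol agonist mix for 0.5hr RT. Homogeneous time-resolved fluorescence cAMP detection after 1hr, expressed as 665/615 nm ratio.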

[17] = target: Beta-2 adrenergic receptor (Homo sapiens) (UniProt P07550); test: Adrenergic beta2 receptor (ADRB2) small molecule agonists, cell-based qHTS assay (AID 1963593);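 also: CHO cells stably overexpressing human ADRB2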
Outline: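 CHO cells stably over-expressing ADRB2 were plated overnight at 37C, then dosed with compounds plus a stimulation mix containing 100uM IBMX and 25uM Ro-20-1724 for 0.5hr at room temperature. cAMP was measured by HTRF competition, 1hr.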

[18] = target: D(2) dopamine receptor (Homo sapiens) (UniProt P14416); test: Dopamine D2 receptor (DRD2) small molecule agonists, cell-based qHTS assay (AID 1963594); also: nearly all actives have a fitted effect of over 35% in size; also: potency is read from the fitted curve at half-maximal effect
Sequence of D(2) dopamine receptor (Homo sapiens) (P14416 whole entry, looked up): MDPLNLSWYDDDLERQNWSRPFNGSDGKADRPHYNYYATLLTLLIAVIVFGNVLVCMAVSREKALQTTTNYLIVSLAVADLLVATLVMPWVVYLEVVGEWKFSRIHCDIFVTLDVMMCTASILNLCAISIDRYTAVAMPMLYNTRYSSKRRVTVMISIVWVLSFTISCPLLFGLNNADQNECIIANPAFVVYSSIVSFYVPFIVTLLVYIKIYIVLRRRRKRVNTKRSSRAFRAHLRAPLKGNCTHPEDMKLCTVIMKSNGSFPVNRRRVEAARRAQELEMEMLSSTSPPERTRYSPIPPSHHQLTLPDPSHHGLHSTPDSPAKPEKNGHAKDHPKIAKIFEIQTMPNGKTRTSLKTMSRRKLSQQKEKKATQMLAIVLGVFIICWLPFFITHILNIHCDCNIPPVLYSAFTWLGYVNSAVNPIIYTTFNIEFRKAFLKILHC
Outline: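 HEK293 cells stably expressing DRD2 were cultured 24 h at 37 C, then given Ro20-1724 (0.1 mM final) and compounds for 10 min at room temperature. NKH477 (200nM) was then added for 30 min. cAMP was read by HTRF.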

[19] = target: D(2) dopamine receptor (Homo sapiens) (UniProt P14416); test: Dopamine D2 receptor (DRD2) small molecule antagonists, cell-based qHTS assay (AID 1963595; active = well fitted inhibition curve with a large enough effect in the signal ratio in the repeat runs, with a control signal flat; the % refers to the signal ratio)
Outline: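 HEK293 cells stably expressing DRD2, preincubated with 0.1 mM Ro20-1724 and compounds 10 min, were stimulated with 200 nM NKH477 plus 12 nM quinpirole for 30 min at room temperature; cAMP measured by HTRF (665/620 nm).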

[20] = target: 5-hydroxytryptamine receptor 2A (Homo sapiens) (UniProt P28223); test: 5-hydroxytryptamine receptor 2A (HTR2A) small molecule antagonists, cell-based qHTS assay (AID 1963586); also: nearly all actives have a fitted effect of over 45% in size
Outline: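 CHO cells stably expressing human HTR2A were plated for 18 h at 37 C, then loaded with calcium dye for 1 h. Compounds were preincubated 5 min at room temperature before DOI (4 nM solution) was added. Kinetic fluorescence was read for 3 min.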

Structure (SMILES)	Potency [1]	Potency [2]	Potency [3]	Potency [4]	Potency [5]	Potency [6]	Potency [7]	Potency [8]	Potency [9]	Potency [10]	Potency [11]	Potency [12]	Potency [13]	Potency [14]	Potency [15]	Potency [16]	Potency [17]	Potency [18]	Potency [19]	Potency [20]
CCCCCCCCCCCCI	inactive	inactive	inactive	inactive	inactive	inactive	inactive	inactive	inactive	inactive	inactive	inactive	inactive	inactive	inactive	inactive	inactive	54.7 µM (active)	inactive	–
Nc1ccc(Oc2ccc(Cl)cc2)cc1	inactive	inactive	inactive	inactive	inactive	inactive	inactive	inactive	inactive	inactive	inactive	inactive	inactive	inactive	inactive	inactive	–	inactive	inactive	–
C=CCCC=C	inactive	70.5 µM (active)	inactive	inactive	inactive	inactive	inactive	inactive	inactive	inactive	–	inactive	inactive	inactive	inactive	inactive	inactive	inactive	inactive	inactive
Nc1ccccc1S(=O)(=O)O	inactive	inactive	inactive	inactive	inactive	inactive	inactive	inactive	inactive	inactive	–	inactive	inactive	inactive	inactive	inactive	–	inactive	inactive	inactive
ON(Cc1ccccc1)Cc1ccccc1	inactive	inactive	inactive	inactive	inactive	inactive	inactive	inactive	inactive	inactive	–	inactive	inactive	inactive	inactive	inactive	inactive	inactive	inactive	inactive
NS(=O)(=O)c1ccc(N2CCCCS2(=O)=O)cc1	inactive	inactive	inactive	inactive	inactive	inactive	inactive	inactive	inactive	inactive	inactive	inactive	inactive	inactive	inactive	inactive	inactive	inactive	inactive	–
C/C=C/C(=O)C1=C(C)C=CCC1(C)C	inactive	inactive	inactive	inactive	inactive	inactive	inactive	inactive	inactive	inactive	inactive	inactive	inactive	inactive	inactive	inactive	inactive	inactive	inactive	–
O=c1[nH][nH]c(=O)c2cc([N+](=O)[O-])ccc12	inactive	inactive	inactive	inactive	inactive	inactive	inactive	inactive	inactive	inactive	inactive	inactive	inactive	inactive	inactive	inactive	inactive	–	inactive	–
CC(C)CCCCCOC(=O)CCS	inactive	inactive	inactive	inactive	inactive	inactive	inactive	inactive	inactive	inactive	–	inactive	inactive	inactive	inactive	inactive	inactive	inactive	inactive	inactive
C[Si](C)(C)Cl	inactive	inactive	inactive	inactive	inactive	inactive	inactive	inactive	inactive	inactive	inactive	inactive	inactive	inactive	inactive	inactive	inactive	inactive	–	–
O=CC1CC1	inactive	inactive	inactive	inactive	inactive	inactive	inactive	inactive	inactive	inactive	inactive	inactive	inactive	inactive	inactive	inactive	inactive	inactive	inactive	–
COc1ccc2cc1Oc1cc3c(cc1OC)CC[N+](C)(C)[C@H]3Cc1ccc(cc1)Oc1c(OC)c(OC)cc3c1[C@@H](C2)[N+](C)(C)CC3	inactive	inactive	inactive	inactive	inactive	inactive	inactive	inactive	inactive	inactive	inactive	inactive	inactive	inactive	inactive	inactive	inactive	inactive	inactive	–
Oc1c(Cl)ccc(Cl)c1Cl	inactive	inactive	inactive	inactive	inactive	inactive	inactive	inactive	inactive	inactive	inactive	inactive	inactive	inactive	inactive	inactive	–	inactive	inactive	–
CC1=CCC(C(C)(C)O)CC1 (stereo unspecified)	inactive	inactive	inactive	inactive	inactive	inactive	inactive	inactive	inactive	inactive	–	inactive	inactive	inactive	inactive	inactive	inactive	inactive	inactive	inactive
CC(Cl)COP(=O)(OCC(C)Cl)OCC(C)Cl (stereo unspecified)	inactive	inactive	inactive	inactive	inactive	inactive	inactive	inactive	inactive	inactive	inactive	inactive	inactive	inactive	inactive	inactive	inactive	inactive	inactive	inactive
